Screening data as filed in PubChem.
Sampled rows, rich in hits. Any-hit rate of the full collection: about 1.6%.
KCNQ2 enhance: potentiators of rat KCNQ2 potassium channel | 310,000 tested, 0.54% active | B-score at 10 µM | CHO-K1 KCNQ2, FluxOR thallium flux fluorescence; stronger effect = higher value;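 active = fluorescence ratio B-score at least 3 SD of library B-scores, with initial fluorescence B-score within 3 of them, cut at about 5.3 in these data; same plate scores as AID 2156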;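 also: B-score of peak minus minimum over baseline fluorescence ratio after K+ and Tl+ stimulus; positive B-score means potentiation of KCNQ2 with more thallium influx and brighter signal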
KCNQ2 block: rat KCNQ2 potassium channel inhibitors, primary screen, cell-based, CHO-K1, FluxOR thallium flux, B-score; Potassium voltage-gated channel subfamily KQT member 2 (Rattus norvegicus), O88943; 20 min; stronger effect = lower value; B-score at 10 µM; 310,000 tested, 1.1% active;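 active = fluorescence ratio B-score at most minus 3 library SDs, with starting brightness B-score within 2 library SDs, cut at about -5.5 in these data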
Kir21 conf inh: mouse Kir2.1 channel blockers, retest, confirmation, cell-based, FluxOR thallium flux, duplicate | shares compounds with KCNQ2 enhance | Kir2.1-expressing cells, FluxOR thallium flux fluorescence; stronger effect = lower value | Tl flux remaining, % of negative control (stronger effect = lower value), % at 10 µM | 2,300 tested, 41% active;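 active = Primary-screen hit whose thallium flux fell at least 3 control SD below untreated wells in both duplicates, with normal baseline fluorescence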;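 also: 0% = blank wells without stimulus and 100% = stimulated no-compound controls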
HEK293 Tl flux: parental HEK293 activity in Kir2.1 inhibitor counter-screen. FluxOR signal as % of negative control (100 = no effect), % at 10 µM. shares compounds with KCNQ2 enhance. parental HEK293 cells, FluxOR thallium flux fluorescence; 0% = unstimulated blank wells. AID 2105. 2,300 tested, 19% active;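 active = dye signal at least 3 control SD above or below untreated wells in both duplicates, raw fluorescence within 3, either direction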;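 also: percent is based on the flux ratio of peak minus minimum fluorescence over baseline F0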
CHO-K1 ctr: nonspecific thallium flux increase in parental CHO-K1, confirmation, counter-screen for KCNQ2 potentiator project, cell-based, FluxOR thallium flux, duplicate | shares compounds with KCNQ2 enhance | parental CHO-K1 cells, FluxOR thallium flux fluorescence; zero = vehicle mean+3SD, 100% = vehicle-minus-blank window | activity increase over 3SD of controls, % at 10 µM | 1,200 tested, 43% active | AID 2282, 2010;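 active = signal rise of at least 3 SD above the untreated control mean, in both duplicate wells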;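 also: counter screen of KCNQ2 potentiator hits so any rise reflects channel-independent effects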
KCNQ1 pot spec: human KCNQ1 channel potentiation off-target, confirmation, selectivity assay for KCNQ2 potentiator project, cell-based, CHO, FluxOR thallium flux; shares compounds with KCNQ2 enhance; 1,200 tested, 28% active; CHO KCNQ1 stable, FluxOR thallium flux fluorescence; beyond 3SD, as % of vehicle-control signal; activation over 3SD threshold, % at 10 µM;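 active = fluorescence ratio rise of at least 3 SD of vehicle wells above their mean, in both replicate wells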;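 also: 0% = vehicle mean plus 3 SD and 100% = vehicle minus unstimulated blank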
KCNQ2 pot confirm: rat KCNQ2 channel potentiators, confirmation, cell-based, CHO, FluxOR thallium flux, duplicate | CHO-KCNQ2 cells, FluxOR thallium flux fluorescence | 1,200 tested, 68% active | shares compounds with KCNQ2 enhance | AID 2287, 2010 | potentiation, less the hit threshold, % at 10 µM;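 active = fluorescence ratio rising 3 SD or more over the vehicle control mean in both replicates, plus primary screen hit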;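 also: peak minus minimum thallium fluorescence divided by baseline after K/Tl stimulus; 0% = vehicle mean plus 3 SD and 100% = vehicle minus unstimulated blank difference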
Kir2-1 sel: mouse Kir2.1 channel activation off-target, confirmation, selectivity assay for KCNQ2 potentiator project, cell-based, HEK293, FluxOR thallium flux | shares compounds with KCNQ2 enhance | HEK293 Kir2.1, FluxOR thallium flux fluorescence | activity over 3SD threshold, % at 10 µM | 1,200 tested, 2% active;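 active = fluorescence ratio rise of at least 3 SD above the vehicle-control mean, seen in both replicates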;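 also: 0% = vehicle mean plus 3 SD and 100% = vehicle minus no-stimulus blank window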
KCNQ2 W236L pot: potentiators of retigabine-insensitive KCNQ2 W236L, mechanism study for KCNQ2 potentiator project, cell-based, rat KCNQ2 W236L, CHO, automated patch clamp; AID 2558, 2010; automated patch clamp current; shares compounds with KCNQ2 enhance; 940 tested, 10% active; current increase over 3SD of negative controls (%), stronger effect = higher value, % at 25 µM;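 active = current increase at least 3 SD of the untreated controls above them in both duplicate recordings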
Target sequence (O88943 whole entry W236L, looked up): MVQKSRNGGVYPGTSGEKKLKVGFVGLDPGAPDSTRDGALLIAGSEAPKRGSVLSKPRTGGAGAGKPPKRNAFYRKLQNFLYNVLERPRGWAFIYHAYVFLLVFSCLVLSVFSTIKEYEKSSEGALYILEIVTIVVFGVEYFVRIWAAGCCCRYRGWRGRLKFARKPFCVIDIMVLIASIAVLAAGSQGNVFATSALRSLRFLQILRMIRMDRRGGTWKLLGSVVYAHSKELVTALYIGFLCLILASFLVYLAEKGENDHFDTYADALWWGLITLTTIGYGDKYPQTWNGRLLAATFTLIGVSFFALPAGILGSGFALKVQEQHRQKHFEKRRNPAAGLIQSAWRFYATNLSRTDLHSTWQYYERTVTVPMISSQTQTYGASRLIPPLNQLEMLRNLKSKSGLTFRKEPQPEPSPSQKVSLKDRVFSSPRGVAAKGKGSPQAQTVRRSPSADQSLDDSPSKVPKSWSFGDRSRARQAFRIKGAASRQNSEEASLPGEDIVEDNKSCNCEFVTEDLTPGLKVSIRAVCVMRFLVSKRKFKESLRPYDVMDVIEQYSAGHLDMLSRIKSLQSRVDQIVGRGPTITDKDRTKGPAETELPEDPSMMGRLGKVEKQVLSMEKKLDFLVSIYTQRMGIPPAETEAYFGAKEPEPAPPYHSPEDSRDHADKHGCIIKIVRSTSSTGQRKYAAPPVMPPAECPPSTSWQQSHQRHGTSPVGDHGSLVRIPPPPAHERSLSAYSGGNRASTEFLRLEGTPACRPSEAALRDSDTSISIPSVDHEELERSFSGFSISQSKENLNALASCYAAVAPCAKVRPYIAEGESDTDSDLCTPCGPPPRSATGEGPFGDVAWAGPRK
* hit, by the source's call; ! = not active in a repeat.

Results for O=C(NCCC(=O)N1CCc2ccccc21)c1ccccc1Cl ?
KCNQ2 block: inactive

What do the screens show for `CC(=O)c1cccc(NC(=O)CCc2nnc3ccc(N4CCOCC4)nn23)c1`?
KCNQ2 block: inactive

What do the screens show for `O=C(NCC(=O)N1CCc2ccccc2C1)c1ccccc1Cl`?
KCNQ2 block: inactive

How did Cc1ccc(C(=O)Nn2c(N)c(S(=O)(=O)c3ccc(C)cc3)c3nc4ccccc4nc32)cc1 do in these assays?
KCNQ2 enhance: 0.47; KCNQ2 block: inactive

What do the screens show for `c1ccc(CCCNc2ncnc3nc[nH]c23)cc1`?
KCNQ2 enhance: 1.9; KCNQ2 block: inactive; Kir21 conf inh: inactive; HEK293 Tl flux: inactive

What do the screens show for `CCNC(=S)Nc1nc2c(cc1C(=O)OCC)CCCC2`?
KCNQ2 enhance: 5.5*; KCNQ2 block: inactive; Kir21 conf inh: inactive; HEK293 Tl flux: 148%*; CHO-K1 ctr: 7.6*; KCNQ1 pot spec: -19; KCNQ2 pot confirm: -2; Kir2-1 sel: -30; KCNQ2 W236L pot: inactive

What do the screens show for `OC(CNCC1CCCO1)COc1ccc(OCC(O)CNCC2CCCO2)cc1` (stereo not given)?
KCNQ2 enhance: 0.91; KCNQ2 block: inactive

What do the screens show for `CCC(=O)N1CCCC(C(=O)c2ccc(-c3ccccc3)cc2)C1` (stereo not given)?
KCNQ2 enhance: 0.01; KCNQ2 block: inactive

Results for COc1ccccc1OCCCOc1c(Cl)cc(C)cc1Cl ?
KCNQ2 enhance: 0.23; KCNQ2 block: inactive

Results for Cc1ccc(S(=O)(=O)NCC(=O)N(CC(=O)NCC2CCCO2)Cc2ccco2)cc1 (stereo not given) ?
KCNQ2 enhance: 2.9; KCNQ2 block: inactive

What do the screens show for `C/C(=N\NC(=O)C1CC1)c1ccc(N2CCOCC2)cc1`?
KCNQ2 enhance: 0.08; KCNQ2 block: inactive

How did CC1CCN(S(=O)(=O)c2cccc(C(=O)NNC(=O)c3ccco3)c2)CC1 do in these assays?
KCNQ2 enhance: 1.2; KCNQ2 block: inactive

How did O=C(O)C[C@H]1c2cc(F)ccc2S(=O)(=O)N1C1CCN(Cc2ccccc2)CC1 do in these assays?
KCNQ2 enhance: 0.01; KCNQ2 block: inactive

What do the screens show for `Cc1ccc(/C(=N/Nc2nc3ccccc3s2)C2=C(O)c3ccccc3C2=O)cc1`?
KCNQ2 enhance: 0.85; KCNQ2 block: inactive; Kir21 conf inh: inactive; HEK293 Tl flux: inactive

How did Cc1cc(OC(C)C(=O)NNC(=O)Nc2ccc(F)cc2F)cc(C)c1Cl (stereo not given) do in these assays?
KCNQ2 enhance: 7.5*; KCNQ2 block: inactive; Kir21 conf inh: inactive; HEK293 Tl flux: inactive; CHO-K1 ctr: -4; KCNQ1 pot spec: -11; KCNQ2 pot confirm: -3; Kir2-1 sel: -29; KCNQ2 W236L pot: inactive

How did CCC(CC)C(=O)c1c[nH]c(C(=O)N2CCN(c3ccc(OC)cc3)CC2)c1 do in these assays?
KCNQ2 block: inactive

What do the screens show for `Cc1csc2c(=O)n(CCO)c(=O)[nH]c12`?
KCNQ2 enhance: 1.3; KCNQ2 block: inactive

How did O=C(Cc1ccccc1)Nc1nccs1 do in these assays?
KCNQ2 enhance: 0.41; KCNQ2 block: inactive

Results for c1ccc2c(c1)OC(CCCN1CCCCC1)c1ccccc1S2 (stereo not given) ?
KCNQ2 block: inactive; Kir21 conf inh: 49%*; HEK293 Tl flux: inactive

How did O=C(Nc1cccnc1)c1ccc(Cl)c(Cl)c1 do in these assays?
KCNQ2 enhance: 8.1*; KCNQ2 block: inactive; Kir21 conf inh: inactive; HEK293 Tl flux: inactive; CHO-K1 ctr: 18*; KCNQ1 pot spec: -6; KCNQ2 pot confirm: 21*; Kir2-1 sel: -32; KCNQ2 W236L pot: 11%*

How did Cc1c(C(=O)Nc2c3c(nn2C(C)(C)C)CS(=O)(=O)C3)cccc1[N+](=O)[O-] do in these assays?
KCNQ2 enhance: 1.2; KCNQ2 block: inactive

What do the screens show for `Cc1cc(C)c(S(=O)(=O)n2c([N+](=O)[O-])cnc2C)c(C)c1`?
KCNQ2 block: inactive

How did Fc1cccc(/C=N/Nc2ccc3ccccc3n2)c1 do in these assays?
KCNQ2 enhance: 12*; KCNQ2 block: inactive; Kir21 conf inh: inactive; HEK293 Tl flux: inactive; CHO-K1 ctr: -14; KCNQ1 pot spec: -21; KCNQ2 pot confirm: -20; Kir2-1 sel: -30

What do the screens show for `COc1ccc(C2=NS(=O)(=O)N(C)C(C(=O)N3CCCCC3C)=C2)cc1` (stereo not given)?
KCNQ2 block: inactive

How did Cc1nc(C)c(-c2csc(Nc3ccccn3)n2)s1 do in these assays?
KCNQ2 enhance: 5.7*; KCNQ2 block: inactive; Kir21 conf inh: inactive; HEK293 Tl flux: inactive; CHO-K1 ctr: -14; KCNQ1 pot spec: 15*; KCNQ2 pot confirm: 26*; Kir2-1 sel: -28; KCNQ2 W236L pot: 40%*

Results for O=S(=O)(/N=C/c1c(O)ccc2ccccc12)c1cccs1 ?
KCNQ2 enhance: 5.8*; KCNQ2 block: inactive; Kir21 conf inh: inactive; HEK293 Tl flux: inactive; CHO-K1 ctr: -7; KCNQ1 pot spec: -27; KCNQ2 pot confirm: -16; Kir2-1 sel: -36

How did S=c1[nH]nc(-c2cccs2)n1/N=C/c1cn(-c2ccccc2)nc1-c1cccs1 do in these assays?
KCNQ2 enhance: 6.9*; KCNQ2 block: inactive; Kir21 conf inh: inactive; HEK293 Tl flux: inactive; CHO-K1 ctr: -1; KCNQ1 pot spec: 80*; KCNQ2 pot confirm: -3; Kir2-1 sel: -34; KCNQ2 W236L pot: inactive

Results for O=C(Nc1sc2c(c1C(=O)O)CCCC2)c1cccc(Cl)c1 ?
KCNQ2 enhance: 5.4*; KCNQ2 block: inactive; Kir21 conf inh: inactive; HEK293 Tl flux: inactive; CHO-K1 ctr: -15; KCNQ1 pot spec: -32; KCNQ2 pot confirm: 4.9*; Kir2-1 sel: -34; KCNQ2 W236L pot: inactive
